Bioassay records deposited in PubChem by Sanford-Burnham Center for Chemical Genomics.
CYP2C9 activ = increases human cytochrome P450 2C9 activity | P11712 | recombinant CYP2C9, luciferin-H conversion, luminescence; active compounds read high; factor 1 = untreated enzyme, 0 = blocked | activation factor at 5 µM | hit rate 1.4% among 96,000;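 active means activation factor of 2 or more for CYP2C9 at a 5 µM dose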;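 further: 0 = sulfaphenazole-blocked wells and 1 = vehicle-only wells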
Target sequence (P11712 whole entry, looked up): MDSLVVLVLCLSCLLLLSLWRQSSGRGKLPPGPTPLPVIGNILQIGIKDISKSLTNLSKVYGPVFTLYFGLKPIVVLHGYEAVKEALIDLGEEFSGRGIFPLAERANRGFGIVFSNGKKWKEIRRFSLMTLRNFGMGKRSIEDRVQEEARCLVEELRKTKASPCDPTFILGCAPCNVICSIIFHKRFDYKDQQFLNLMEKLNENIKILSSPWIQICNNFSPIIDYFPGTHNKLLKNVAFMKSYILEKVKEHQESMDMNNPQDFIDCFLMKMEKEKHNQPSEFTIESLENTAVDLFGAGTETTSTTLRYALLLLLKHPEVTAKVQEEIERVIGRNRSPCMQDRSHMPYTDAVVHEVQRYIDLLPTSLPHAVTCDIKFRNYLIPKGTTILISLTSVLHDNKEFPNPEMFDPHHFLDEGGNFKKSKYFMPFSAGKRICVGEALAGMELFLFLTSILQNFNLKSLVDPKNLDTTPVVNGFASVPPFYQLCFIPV
Pyk2 oligo antag = antagonists of human Pyk2 oligomerization; Q14289; hit rate 0.83% among 99,000; Q293 cells, Pyk2 FERM NanoBiT luminescence; active compounds read low; AID 1347419; z-score (the deposit names both 25 µM and 10 µM);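 active means Z-score of -3 or lower, scaled per plate to the spread of control and sample wells; inactive means z-score above -3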;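 further: negative z-score means lost luminescence so less FERM oligomerization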
CYP2C19 activ = cytochrome P450 2C19 (human) activation; activation factor at 5 µM; AID 1025; 96,000 tested, under 10 active; recombinant CYP2C19, luciferin-H EGE luminescence; active compounds read high; 0 = fully inhibited enzyme, 1 = untreated enzyme; P33261;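 active means activation factor of at least 2 at 5 µM in the primary screen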;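 further: 0 = wells with 2.5 mM tranylcypromine and 1 = vehicle-only wells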
CYP2C19 inhib = inhibitors of human CYP2C19 | inhibition, % at 5 µM | P33261 | CYP2C19 Supersomes, luciferin-H EGE luminescence, 30 min | AID 778 | hit rate 21% among 96,000;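 active means CYP2C19 inhibition above a set limit at 5 µM in the primary screen, cut at about 50% in these data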;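 further: plate controls were negative control wells for no effect and 2.5 mM tranylcypromine positive control for full effect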
CYP2C9 inh = blocks human cytochrome P450 2C9; P11712; CYP2C9 Supersomes, luciferin-H conversion, luminescence; inhibition, % at 5 µM; hit rate 20% among 96,000; AID 777;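 active means blocking of liver enzyme CYP2C9 beyond about 50% at 5 µM, limit read from the data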
An asterisk follows results filed as active; x = no result shown. Hits are enriched below; roughly 28% of the tested compounds scored in any of these assays.

SMILES | CYP2C9 activ | Pyk2 oligo antag | CYP2C19 activ | CYP2C19 inhib | CYP2C9 inh
CSc1nc2sc3c(c2c2nnnn12)CCC3 | 0.9 | x | 0.4 | 62* | 11
CC(=O)Nc1ccc(S(=O)(=O)N2CCSC2c2ccccc2Cl)cc1 (stereo not drawn) | 1 | -2.2 | 0.9 | 12 | 3
O=C(CSc1nnc(Cc2cccs2)n1-c1ccccc1)NCc1ccc2c(c1)OCO2 | 0.4 | 0.67 | 0.8 | 20 | 59*
O=C(COC(=O)c1ccc(S(=O)(=O)N2CCCC2)cc1)NCc1ccc(Cl)cc1 | 0.5 | -0.16 | 0.6 | 45 | 54*
CCN(CCCNC(=O)C1CCN(S(=O)(=O)c2cccc3nonc23)CC1)Cc1ccccc1 | 1.1 | 0.7 | 1.1 | -6 | -6
COc1cc2c(cc1OC)C(c1ccc(-c3ccc(Cl)c(Cl)c3)o1)=NCC2 | 0.1 | -2.1 | 0.2 | 83* | 95*
Cn1cnnc1SCNC(=O)C(F)(F)F | 0.7 | 1.5 | 1 | -3 | 25
O=S(=O)(Nc1cccnc1)c1cccs1 | 0.9 | -0.23 | 1 | -2 | 8
N#Cc1c(NC(=O)CSc2ccccn2)oc(-c2ccccc2)c1-c1ccccc1 | 0.1 | -1.5 | 1.2 | -17 | 86*
O=C(Nc1nc(-c2cc3ccccc3oc2=O)cs1)c1ccco1 | 0.9 | x | 1.1 | -10 | 10
Cc1ccc(S(=O)(=O)NC(=O)Nc2ccc(F)cc2)cc1 | x | 0.05 | x | x | x
COc1ccc(C2C3=C(CC(C)(C)CC3=O)Nc3c2c(=O)[nH]c(=O)n3Cc2ccccc2)cc1OC (stereo not drawn) | 1 | -1.1 | 0.8 | 16 | 0
COc1cc(NC(=O)COC(=O)[C@@H]2CCCN2S(=O)(=O)c2ccc(Cl)cc2)cc(OC)c1OC | 0.3 | 1.9 | 0.8 | 22 | 72*
COc1ccc(Cl)cc1NC(=O)COc1cccc(-n2cnnn2)c1 | 3.3* | 0.45 | 0.7 | 29 | -234
CS(=O)(=O)N1CCN(c2ccccc2NC(=O)c2ccc(Cl)cc2)CC1 | 0.9 | -0.18 | 1 | 4 | 14
CCc1ccccc1N(C(=O)Cn1nnc2ccccc21)C(C(=O)NCCOC)c1ccco1 (stereo not drawn) | 0.4 | 0.29 | 0.4 | 61* | 56*
COc1ccccc1N1CCN(C(c2ccccc2)c2nnnn2CCc2ccccc2)CC1 (stereo not drawn) | x | -1.6 | x | x | x
O=C(NCc1ccncc1)C12CC3CC(CC(C3)C1)C2 | 0.5 | 0.86 | 0.5 | 52* | 49
CC(C)NC(=S)N/N=C/c1cccs1 | 0.6 | 0.41 | 0.2 | 82* | 37
O=C(CCS(=O)(=O)Cc1ccccc1)NCc1ccco1 | 1 | 0.51 | 1.1 | -5 | -3
O=C(CSc1nnc(-c2ccccc2Br)o1)N1CCc2ccccc2C1 | 1.1 | 2.2 | 0.7 | 32 | -12
CC(=O)N1CCCc2ccccc21 | 0.6 | -0.16 | 0.9 | 10 | 37
COc1ccccc1NC(=O)C1=C(C)NC(SCC(=O)c2ccccc2)=C(C#N)C1c1ccco1 (stereo not drawn) | 0.2 | -0.56 | 0.5 | 55* | 78*
O=C(CSc1nnc(CNc2ccc(F)cc2)n1Cc1ccccc1)N1CCOCC1 | 0.9 | -0.01 | 1 | -1 | 14
COC(=O)c1cc2c(-c3ccccc3)c(C)c3ccccn3c-2c1C(=O)OC | 0.1 | 0.63 | 0.3 | 67* | 88*
SMILES | CYP2C9 activ | Pyk2 oligo antag | CYP2C19 activ | CYP2C19 inhib | CYP2C9 inh
O=C(O)Cn1cc(C(=O)c2cccs2)c2ccccc21 | 0.8 | -0.24 | 1 | 1 | 16
CN(CC(=O)NCc1cccs1)S(=O)(=O)c1cccc2cccnc12 | 2.4* | x | 0.8 | 22 | -138
CCOC(=O)c1cnn(-c2nc3c(C)cccc3s2)c1C | 1.1 | 0.45 | 1.1 | -14 | -8
CC1=C(C(=O)Nc2cc(C)ccn2)C(c2ccc(C)cc2)C2=C(CCCC2=O)N1 (stereo not drawn) | 0.8 | -0.64 | 0.8 | 19 | 24
CC1CCN(C(=O)CCNS(=O)(=O)c2ccccc2)CC1 | 0.9 | 0.11 | 0.5 | 54* | 13
CCOC(=O)N1CCN(C(=O)C(NC(=O)C2CCC(C)CC2)C(C)C)CC1 (stereo not drawn) | 0.7 | -0.33 | 1.1 | -6 | 34
CS(=O)(=O)c1ccc(Cl)c(NC(=O)COC(=O)CNC(=O)c2ccc(Br)o2)c1 | 1.3 | 0.57 | 1.2 | -20 | -29
O=c1[nH]c(C2CCCN(S(=O)(=O)c3ccc(F)cc3)C2)nc2c1nnn2Cc1ccccc1 (stereo not drawn) | 0.8 | -1.3 | 0.9 | 6 | 18
O=C(Oc1c(Cl)cc(Cl)c2cccnc12)N1CCCCC1 | 0.5 | -0.07 | 0.4 | 64* | 54*
N=C1C=CC=C2C1=NC1(CCCCC1)N2O | 0.8 | -0.05 | 0.8 | 18 | 22
COc1cccc(-n2nnnc2SCC(=O)NCCc2ccccc2)c1 | 0.9 | 1.6 | 0.1 | 93* | 13
C=CCn1c(SCC(=O)NCc2ccccc2)nnc1C1CCCCC1 | 0.6 | 1.1 | 0.8 | 15 | 40
Clc1ccc(Cl)c(OCc2cc(-c3ccccc3Cl)on2)c1 | 1.4 | 0.38 | 0.7 | 28 | -41
